Read-out in assay [1]: Macrophage colony-stimulating factor (MCSF), CSF1 (gene 1435)
The assay is described as follows: BSK_LPS_MCSF: BioMAP Diversity Plus: LPS Assay for Macrophage colony-stimulating factor (MCSF) Biomarker Activity (AID 2283083). The note with it: primary human HUVEC with PBMC; actives raise or lower the signal. The method, boiled down:
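HUVEC–PBMC co-culture, M-CSF measured by ELISA 24 h after chemical dosing. Fitted in both directions relative to DMSO as negative control; overt cytotoxicity assessed by SRB total-protein staining in parallel cultures.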

Read-out in assay [2]: Tissue Factor, F3 (gene 2152)
The assay is described as follows: BSK_LPS_TissueFactor: BioMAP Diversity Plus: LPS Assay for Tissue Factor Biomarker Activity (AID 2283084). The note with it: primary human HUVEC with PBMC; actives raise or lower the signal. The method, boiled down:
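Human umbilical vein endothelial cells co-cultured with PBMC were dosed with compound. Cell-surface CD142 was measured by ELISA 24 h later. Activity was fitted bidirectionally against DMSO, with SRB total-protein staining in parallel cultures for cytotoxicity.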

Read-out in assay [3]: Tumor necrosis factor (Homo sapiens) (UniProt P01375)
The assay is described as follows: BSK_LPS_TNFa: BioMAP Diversity Plus: LPS Assay for Tumour Necrosis Factor alpha (TNFa) Biomarker Activity (AID 2283085). The following applies: primary human HUVEC with PBMC; actives raise or lower the signal. The method in brief: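 Human umbilical vein endothelial cells co-cultured with PBMC and stimulated with LPS. TNFa was measured by ELISA 24 h after chemical dosing, fitted bidirectionally relative to DMSO.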

Read-out in assay [4]: Vascular cell adhesion molecule 1 (VCAM1), VCAM1 (gene 7412)
The assay is described as follows: BSK_LPS_VCAM1: BioMAP Diversity Plus: LPS Assay for Vascular cell adhesion molecule 1 (VCAM1) Biomarker Activity (AID 2283086). The following applies: primary human HUVEC with PBMC; actives raise or lower the signal. The method, boiled down:
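Human umbilical vein endothelial cells co-cultured with PBMC and stimulated with LPS; VCAM-1 measured by ELISA 24 h after dosing. Bidirectional curve fitting against DMSO baseline; cytotoxicity tracked in parallel by SRB total-protein staining.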

Read-out in the next assay: CD38, CD38 (gene 952)
The assay is described as follows: BSK_SAg_CD38: BioMAP Diversity Plus: SAg Assay for CD38 Biomarker Activity (AID 2283087). The following applies: primary human HUVEC with PBMC; actives raise or lower the signal. The method, boiled down:
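Human HUVEC plus PBMC co-culture stimulated with superantigen; CD38 measured by ELISA 24 h after chemical dosing. Fluorescence read-out, bidirectional fit against DMSO; cytotoxicity tracked in parallel by SRB and Alamar Blue.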

Read-out in the next assay: CD40, CD40 (gene 958)
The assay is described as follows: BSK_SAg_CD40: BioMAP Diversity Plus: SAg Assay for CD40 Biomarker Activity (AID 2283088). The note with it: primary human HUVEC with PBMC; actives raise or lower the signal. The method in brief:
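HUVEC plus PBMC co-culture, superantigen-activated, with CD40 read by ELISA 24 h after dosing. Curves fitted in both directions against DMSO. Overt cytotoxicity checked by parallel SRB total-protein staining.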

Read-out in another assay: CD69, CD69 (gene 969)
The assay is described as follows: BSK_SAg_CD69: BioMAP Diversity Plus: SAg Assay for CD69 Biomarker Activity (AID 2283089).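 For AC50: cell surface CD69 protein quantified by ELISA with fluorescence detection.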 The following applies: primary human HUVEC with PBMC; actives raise or lower the signal. The method in brief:
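Endothelial/PBMC co-culture; chemical added; 24 h incubation; CD69 ELISA with fluorescence detection; bidirectional fit vs DMSO.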

Read-out in assay [5]: Monocyte Chemoattractant Protein-1 (MCP1), CCL2 (gene 6347)
The assay is described as follows: BSK_SAg_MCP1: BioMAP Diversity Plus: SAg Assay for Monocyte Chemoattractant Protein-1 (MCP1) Biomarker Activity (AID 2283090). The following applies: primary human HUVEC with PBMC; actives raise or lower the signal. The method in brief: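 MCP-1 levels in the endothelial–PBMC SAg co-culture were quantified by ELISA at 24 h post-dosing; both increases and decreases versus DMSO scored. Cytotoxicity monitored by SRB total protein in parallel cultures.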

Read-out in assay [6]: E-selectin (Homo sapiens) (UniProt P16581)
The assay is described as follows: BSK_SAg_Eselectin: BioMAP Diversity Plus: SAg Assay for Eselectin Biomarker Activity (AID 2283091). The following applies: primary human HUVEC with PBMC; actives raise or lower the signal. The method, boiled down:
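Human umbilical vein endothelial cells co-cultured with peripheral blood mononuclear cells, SAg system. E-selectin is measured by ELISA 24 h after dosing and fitted bidirectionally against DMSO. Cytotoxicity is checked by SRB staining of parallel cultures.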

Assay [7] is described as follows: BSK_SAg_PBMCCytotoxicity: PBMC Cytotoxicity Assessment in the BioMAP Diversity Plus: SAg Assay (AID 2283093).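 For AC50: PBMC superantigen activated with SEB plus TSST-1 one hour after compound addition.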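 Note: PBMC viability measured as Alamar Blue reduction fluorescence at 546/580 nm; fitted both ways against DMSO so a hit may be loss or gain of signal.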 The note with it: primary human HUVEC with PBMC. The method in brief:
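Human umbilical vein endothelial cells co-cultured with PBMC; PBMC (75,000/well) pre-treated with compound 1 h, then activated with SEB and TSST-1 (20 ng/mL final each) for 90 h. Alamar Blue added 6 h, fluorescence 546/580 nm; bidirectional fit versus DMSO.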

Read-out in assay [8]: Interleukin-8 (IL8), CXCL8 (gene 3576)
The assay is described as follows: BSK_SAg_IL8: BioMAP Diversity Plus: SAg Assay for Interleukin-8 (IL8) Biomarker Activity (AID 2283094). The note with it: primary human HUVEC with PBMC; actives raise or lower the signal. The method, boiled down:
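Human umbilical vein endothelial cells co-cultured with PBMC, stimulated with superantigen; IL-8 measured by ELISA 24 h after chemical dosing. Bidirectional fitting versus DMSO; SRB staining in parallel cultures tracks cytotoxicity.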

The nature of assay [9]: BSK_SAg_Proliferation: Cell Proliferation Assessment in the BioMAP Diversity Plus: SAg Assay (AID 2283095). The note with it: primary human HUVEC with PBMC. The method in brief: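 Human umbilical vein endothelial cells co-cultured with PBMC; sulforhodamine B total-protein staining (0.1% SRB after 10% TCA fixation, absorbance 560 nm) at 96 h in sub-confluent culture. Fitted bidirectionally against DMSO.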

A short description of assay [10]: BSK_SAg_SRB: Viability Assessment in the BioMAP Diversity Plus: SAg Assay (AID 2283096).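 Note: cells read one day after compound addition; hits may be either gain or loss of signal compared with DMSO.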 The note with it: primary human HUVEC with PBMC. The method, boiled down: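 Endothelial/PBMC primary human co-culture; compound 24 h; fix 10% TCA, stain 0.1% SRB, A560; protein content as cytotoxicity proxy; bidirectional curve fit, DMSO = baseline.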
Read-out in assay [11]: Monokine induced gamma interferon (MIG), CXCL9 (gene 4283)
The assay is described as follows: BSK_SAg_MIG: BioMAP Diversity Plus: SAg Assay for Monokine induced gamma interferon (MIG) Biomarker Activity (AID 2283092). The note with it: primary human HUVEC with PBMC; actives raise or lower the signal. The method, boiled down: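 Measures CXCL9 protein by ELISA in a human vascular primary-cell co-culture (umbilical vein endothelium with PBMC) 24 h after chemical addition. Activity is scored up or down from the DMSO control.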

The source made the active and inactive calls. Rule for the calls: active = hit-call score of the fitted dose curve at least 0.9, where 1 is the maximum; inactive = score below 0.9.

Chain of Tumor necrosis factor (Homo sapiens) (P01375 whole entry, looked up): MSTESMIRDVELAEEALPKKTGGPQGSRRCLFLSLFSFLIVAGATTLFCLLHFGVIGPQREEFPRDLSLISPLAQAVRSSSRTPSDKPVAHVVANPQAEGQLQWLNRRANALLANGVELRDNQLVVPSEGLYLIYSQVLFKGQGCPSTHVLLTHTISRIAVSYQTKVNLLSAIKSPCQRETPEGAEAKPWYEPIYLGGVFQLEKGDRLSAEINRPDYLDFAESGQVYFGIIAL
Chain of E-selectin (Homo sapiens) (P16581 whole entry, looked up): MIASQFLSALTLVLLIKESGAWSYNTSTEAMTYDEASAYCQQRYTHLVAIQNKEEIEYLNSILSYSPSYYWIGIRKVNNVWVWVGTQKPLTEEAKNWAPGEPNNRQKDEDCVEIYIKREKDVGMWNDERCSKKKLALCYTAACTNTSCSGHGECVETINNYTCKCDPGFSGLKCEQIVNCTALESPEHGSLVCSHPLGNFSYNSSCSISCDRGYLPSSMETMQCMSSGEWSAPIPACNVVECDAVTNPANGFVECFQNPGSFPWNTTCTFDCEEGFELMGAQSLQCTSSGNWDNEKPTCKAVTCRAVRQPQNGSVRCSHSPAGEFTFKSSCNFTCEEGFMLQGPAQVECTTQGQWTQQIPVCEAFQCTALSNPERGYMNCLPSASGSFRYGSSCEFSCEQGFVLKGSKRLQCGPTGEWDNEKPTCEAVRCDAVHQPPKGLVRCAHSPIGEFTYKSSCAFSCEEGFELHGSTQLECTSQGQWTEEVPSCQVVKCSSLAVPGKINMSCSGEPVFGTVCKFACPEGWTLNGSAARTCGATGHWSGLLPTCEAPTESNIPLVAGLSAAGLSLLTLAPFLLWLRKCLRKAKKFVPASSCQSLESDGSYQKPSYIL

As to `Nc1cccc(N)c1`, the outcome in assay [1] is “inactive”; in assay [2], “inactive”; in assay [3], “inactive”; in [4], “inactive”; in the assay with CD38, CD38 (gene 952), “inactive”; in the assay with CD40, CD40 (gene 958) it was “inactive”. Besides, the outcome with CD69, CD69 (gene 969) is “inactive”; in assay [5], “inactive”; in [6] it was “inactive”; in [7] it was “inactive”; in assay [8], “inactive”; in assay [9] it was “inactive”. The result in assay [10] was inactive.
On to `CCCCCCCCCCCCCCCO`, for which the AC50 is 31 µM (active) in [1]; 3970 nM (active) in [3]; 32.4 µM (active) in [4]; 32.6 µM (active) with CD38, CD38 (gene 952); 37.3 µM (active) in the assay with CD40, CD40 (gene 958); 31.7 µM (active) with CD69, CD69 (gene 969). For the same compound, the AC50 is 33.3 µM (active) in [5]; 33.5 µM (active) in assay [6]; 30.7 µM (active) in assay [7]; 28.6 µM (active) in [8]; 29.5 µM (active) in assay [9]; 34.6 µM (active) in assay [10]. For the same compound, the outcome in assay [2] was inactive.
Consider `Cc1ccc(O)cc1`, for which the outcome was “inactive” in assay [1]; “inactive” in assay [2]; “inactive” in [3]; “inactive” in [4]; “inactive” with CD38, CD38 (gene 952); “inactive” with CD40, CD40 (gene 958). Moreover, the outcome with CD69, CD69 (gene 969) was “inactive”; in [5] it was “inactive”; in assay [6], “inactive”; in [7], “inactive”; in assay [8], “inactive”; in assay [9], “inactive”. Besides, the result in [10] was inactive.
In the case of `C=CC(=C)CCC=C(C)C`, the outcome was “inactive” in assay [1]; “inactive” in assay [2]; “inactive” in [3]; “inactive” in assay [4]; “inactive” with CD40, CD40 (gene 958); “inactive” with CD69, CD69 (gene 969). Also, the outcome in assay [5], in assay [6], in assay [11], in [7], in assay [8] and in assay [9] was inactive. In assay [10], the result was inactive.
As to `O=C(NS(=O)(=O)/C=C/c1ccccc1)c1ccc(F)cc1Cl`, the outcome in assay [1] is “inactive”; in [2], “inactive”; in [3] it was “inactive”; in assay [4] it was “inactive”; in the assay with CD38, CD38 (gene 952) it was “inactive”; with CD69, CD69 (gene 969), “inactive”. Moreover, the outcome in [5], in assay [6], in assay [7], in assay [8] and in assay [10] was inactive. Further, the concentration at half-maximal activity (AC50) with CD40, CD40 (gene 958) is 9.37 µM (active); in assay [9], 8.5 µM (active).
For the compound `CCC(C)(C)C(=O)O[C@H]1C[C@@H](C)C=C2C=C[C@H](C)[C@H](CC[C@@H]3C[C@@H](O)CC(=O)O3)[C@H]21`, the AC50 in [1] is 35 µM (active); in assay [3], 363 nM (active); in assay [4], 25.4 µM (active); with CD38, CD38 (gene 952) it was 24.9 µM (active); with CD40, CD40 (gene 958), 3.99 µM (active); in [5], 20 µM (active). The concentration at half-maximal activity (AC50) was 0.149 µM (active) in [6]; 25.1 µM (active) in assay [7]; 0.149 µM (active) in assay [8]; 6.31 µM (active) in assay [9]; 1.32 µM (active) in [10]. For the same compound, in assay [2], the result was inactive.
`Cc1ccc(C)c(O)c1`: the outcome in [1] is “inactive”; in [2], “inactive”; in assay [4], “inactive”; in the assay with CD40, CD40 (gene 958), “inactive”; with CD69, CD69 (gene 969) it was “inactive”; in assay [5] it was “inactive”. Besides, the outcome in [6], in [11], in assay [7], in assay [8], in assay [9] and in assay [10] was inactive. In addition, the AC50 in assay [3] is 796 nM (active).
For `Cn1c(=O)c2c(ncn2C)n(C)c1=O`, the outcome in [1] was “inactive”; in assay [2], “inactive”; in assay [3] it was “inactive”; in assay [4], “inactive”; with CD38, CD38 (gene 952), “inactive”; with CD40, CD40 (gene 958) it was “inactive”. The outcome with CD69, CD69 (gene 969) is “inactive”; in assay [5], “inactive”; in [6], “inactive”; in [7], “inactive”; in assay [8], “inactive”; in assay [9], “inactive”. For the same compound, in assay [10], the result was inactive.

The values above are taken from PubChem BioAssay (EPA / NIEHS).
